Most compounds without a hit are left out; they make up all but 3.1% or so of the library.
KKLEB tox – reduces viability of KKLEB cystic fibrosis airway cells; KKLEB CF airway cells viability, ATPlite luminescence, overnight; active compounds read low; cells stimulated with P. aeruginosa culture filtrate; hit rate 0.36% among 360,000; activity change (cytotoxicity), % at 5 µM;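 active = corrected activity change at or below -50% at 5 µM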
PPC-1+TRAIL kill – compounds killing PPC-1 cancer cells with TRAIL present (potentiator screen, no TRAIL-free arm) | PPC-1 cells + TRAIL, ATPLite viability luminescence | cell killing (% activity), % at 4 µM or 5 µM | hit rate 0.41% among 220,000 | AID 1443;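 active = cell killing above 50% in the first pass at 4 µM, then a duplicate retest at 5 µM averaging 50% or more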;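 note: plate controls were cells with TRAIL plus DMSO for no effect and medium-only wells lacking cells for full effect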
TRAIL sens C8 – sensitizes caspase-8 expressing cells to TRAIL. hit rate 1% among 360,000. inhibition (viability loss, TRAIL sensitization), % at 10 µM. NB7+C8 cells + TRAIL, ATPlite viability luminescence;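 active = compounds causing at least 50% loss of cell viability in the single-dose screen, relative to plate controls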
HIF-2a block – blocks HIF-2a reporter activity; 786-0 RCC cells HIF-2a reporter, luciferase luminescence, overnight; inhibition, % at 18.8 µM; hit rate 0.72% among 360,000;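 active = inhibition of the luminescence signal of 40% or more relative to plate controls, in a single-dose primary screen at 18.75 µM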
Peg3 promoter – reduces Peg3 promoter-driven luciferase expression in HeLa. HeLa PEG-Prom luciferase reporter, luminescence, overnight. inhibition, % at 20 µM. hit rate 1.7% among 360,000;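 active = inhibition of at least 50% at 20 µM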
CF NFkB inh – cystic fibrosis NF-kB activation inhibition; KKLEB NF-kB-GFP reporter, PAF-induced, GFP fluorescence overnight; inhibition, % at 5 µM; hit rate 0.86% among 360,000; AID 588850;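 active = at least 50% inhibition at 5 µM, scaled per plate between neutral and stimulator controls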;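 note: PAF is a Pseudomonas aeruginosa culture filtrate used as stimulus; plate controls were PAF-stimulated DMSO wells for no effect and unstimulated DMSO wells for full effect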
The depositor's hits bear a star; / = not tested or not shown.

SMILES | KKLEB tox | PPC-1+TRAIL kill | TRAIL sens C8 | HIF-2a block | Peg3 promoter | CF NFkB inh
CCN1CCN(c2ccc(S(=O)(=O)N3CCCCC3)cc2NC(=O)/C=C/c2ccc(OC(F)F)cc2)CC1 | -16.6 | / | 56.4* | -14.2 | 96.3* | 16.9
COCCNc1nc(NCc2ccc(NC(C)=O)cc2)c2sc(-c3ccccc3)cc2n1 | -53.7* | / | 45.1 | -28.4 | 25.3 | -37.5
Cc1cc(S(=O)(=O)ON2C(=O)c3ccccc3C2=O)ccc1F | -8.2 | / | 12.7 | 34.2 | 61.3* | 7.6
Cc1ccc2oc(/N=C(\N)NC(=O)C3CC3)nc2c1 | -1.0 | 28.6 | 50.5* | -122.7 | -149.8 | -8.5
COc1ccc(OC)c(NC(=O)CSc2ccc3nnc(-c4ccccn4)n3n2)c1 | -2.8 | / | -15.5 | 6.6 | 7.0 | -4.6
N#Cc1ccncc1Sc1ccc(Cl)cc1 | -12.0 | / | 4.8 | 15.9 | 6.4 | 21.3
COc1ccc(C(=O)CC(=O)c2ccccc2O)cc1 | -4.0 | / | 5.0 | -222.5 | -272.9 | 0.9
Cc1ccc(C(C#N)=Cc2ccc3c(c2)OCO3)cc1 | -41.3 | / | 56.0* | -169.4 | -324.9 | -25.6
Nc1nc(N)c(N=O)c(Nc2cccc(Cl)c2)n1 | / | / | 10.7 | -9.3 | / | /
O=C(COC(=O)c1cncc(Br)c1)NCc1cccs1 | 8.4 | / | -2.1 | 11.5 | 7.5 | 8.7
O=c1c(=NNc2ccccc2Cl)c(=O)c2ccccc12 | -44.1 | 17.1 | 76.7* | -144.2 | -6.3 | -8.8
COc1ccc(C(=O)Nc2nnc(SCC(=O)NCc3ccco3)s2)c(OC)c1 | -10.8 | / | 58.8* | 0.6 | -38.6 | -5.0
Cc1ccc(SC2=C(Sc3ccc(C)cc3)C(=O)c3ccccc3C2=O)cc1 | -11.6 | 5.0 | 12.5 | -183.4 | -167.8 | 40.0
Cc1nc2c(-c3ccc(F)cc3)cnn2c(N)c1-c1ccccc1 | -53.8* | / | 83.5* | 24.9 | -10.4 | -1.1
Cc1cc(C=C2C(=O)c3ccccc3C2=O)c(C)n1-c1ccc(C(=O)O)cc1 | -14.1 | 7.8 | 6.4 | 6.9 | 10.8 | 0.3
Cc1c(NC(=O)c2ccc(C(=O)Nc3c(C)n(C)n(-c4ccccc4)c3=O)cc2)c(=O)n(-c2ccccc2)n1C | 2.5 | / | -9.1 | 21.6 | 8.4 | -12.9
COc1cc2c3nnc(-c4ccc(F)cc4)c-3cn(Cc3ccc(F)cc3)c2cc1OC | -21.3 | 11.2 | 0.7 | 0.2 | 97.8* | -200.8
O=C(NCCCNc1ccc([N+](=O)[O-])cc1)C(F)(F)F | 6.6 | 22.6 | -4.1 | -7.5 | -2.9 | -32.5
C[C@@H]1CN([C@@H](C)CO)C(=O)c2cc(C#Cc3ccccc3)cnc2O[C@@H]1CN(C)Cc1ccccn1 | 3.1 | / | 2.0 | 5.6 | -12.2 | -7.5
CC(C)CC(N)c1csc(NC(=O)C(c2ccccc2)c2ccccc2)n1 (stereo not drawn) | -13.6 | / | 42.5 | 1.2 | 95.0* | 29.3
CCOc1ccc(OCC(=O)Nc2cccc(S(=O)(=O)NC3=NCCC3)c2)cc1 | -5.6 | / | 62.8* | -88.8 | -91.1 | -7.3
CCN(CC)C(=O)CSc1nc2ccccc2c(=O)n1OC | -0.4 | 3.5 | 25.1 | 8.7 | -2.3 | 2.6
Cn1c(=O)[nH]c(=O)c2c1nc(N1CCCCC1)n2CCCSc1nnnn1-c1ccccc1 | 2.1 | 3.2 | -9.1 | 12.2 | 10.8 | -2.7
NC(c1csc(Nc2cc(Oc3ccccc3)ncn2)n1)C1CCCCC1 (stereo not drawn) | 6.8 | / | 26.9 | 5.5 | 99.2* | 20.9
COc1ccc2c(c1)c1ncn(CCN3CCCC3)c(=O)c1n2C | 8.0 | 20.1 | 1.4 | -0.2 | 12.3 | -27.1
SMILES | KKLEB tox | PPC-1+TRAIL kill | TRAIL sens C8 | HIF-2a block | Peg3 promoter | CF NFkB inh
Cc1nc(-c2ccc(C(=O)Nc3cccc(F)c3)cc2)cs1 | -25.1 | / | 77.3* | -131.6 | -87.3 | 5.1
CC(C)N1CCc2c(sc(NC(=O)c3ccc(C(=O)c4ccccc4)cc3)c2C(N)=O)C1 | -12.7 | / | 15.3 | 7.2 | 58.9* | 6.6
COc1cc(-c2cnc3c(NC=O)cc(-c4ccc(S(C)(=O)=O)cc4)cn23)cc(OC)c1OC | -11.2 | / | 9.8 | 12.7 | 23.1 | 26.8
Cc1ccc(NC(=O)CC2Nc3ccccc3NC2=O)cc1Cl (stereo not drawn) | -51.8* | 36.3 | 14.3 | -201.0 | -57.2 | 43.4
COc1cc(/C=C2\C(=O)ON=C2c2ccccc2)cc(Cl)c1O | -11.9 | -2.2 | -7.7 | 25.1 | 35.5 | 21.0
Cc1cccc(Cn2cc(/C=C/[N+](=O)[O-])c3ccccc32)c1 | -5.4 | -7.5 | -0.7 | 35.7 | 47.9 | 3.1
Cn1ncc2c(Nc3cccc([N+](=O)[O-])c3)ncnc21 | 13.6 | / | -12.8 | -12.3 | 6.0 | 3.5
O=C(COC(=O)CNC(=O)c1ccccc1)NC12CC3CC(CC(C3)C1)C2 | 4.0 | / | 13.3 | 4.4 | 6.0 | -12.0
CC1(C(=O)Nc2ccc3[nH]ncc3c2)CCN1C(=O)Cc1ccc(-c2ccccc2)cc1 (stereo not drawn) | -4.8 | / | 7.0 | 20.8 | 24.4 | -21.9
CCOc1ccc(S(=O)(=O)N(C)CC(=O)NCc2ccco2)cc1 | 16.6 | / | -22.4 | 8.8 | 9.8 | 1.9
CCc1nc2ccccc2c(=O)n1/N=C/c1ccc(Cl)cc1 | 1.3 | / | 12.7 | -51.0 | -5.8 | -3.1
CCN=C1S/C(=C\c2cc(OCC)c(O)cc2Br)C(=O)N1CC | -28.7 | 11.2 | -5.4 | 15.2 | 51.2* | 46.6
Cc1ccc(N/C=C/C(=O)c2ccc(C)cc2)cc1 | 0.4 | 23.6 | 31.7 | -199.8 | -202.7 | 4.1
Cc1nn(CC(=O)NCCCN2CCC(Cc3ccccc3)CC2)c(=O)c2cc(-c3ccccc3)nn12 | -10.8 | / | 23.2 | -30.4 | 100.4* | 19.5
Cc1cc(Sc2nnc(/N=C/N(C)C)s2)c2ccccc2n1 | -29.4 | 3.2 | 3.8 | 34.5 | 13.9 | 58.6*
Cc1cc(O)c(C2=Nc3ccccc3SC(c3ccc(Cl)cc3)C2)c(=O)o1 (stereo not drawn) | -23.8 | 46.2 | 43.0 | -77.8 | -183.6 | 14.5
Cn1c(NC(=O)c2ccc(F)cc2)nc2ccccc21 | 11.1 | / | 64.3* | -177.4 | -143.0 | -8.7
CC(=O)c1cccc(NC(=O)Nc2ccc3c(c2)N(C)C(=O)CS3)c1 | -14.8 | 20.8 | 25.9 | -54.9 | 28.6 | 61.3*
COc1cc(CN2CCC(CCC(=O)NC3CC3)CC2)cc(Cl)c1OC | -6.4 | / | -11.2 | 17.3 | 2.9 | 2.1
Cc1ccc2nc(-c3ccc(NC(=O)COCC(=O)O)cc3)sc2c1 | 12.0 | 32.3 | 23.5 | -217.5 | -221.2 | -15.1
CC(=O)Nc1ccc(-c2ccnc3c2CC(C(=O)NCC2CC2)O3)cc1 (stereo not drawn) | -19.4 | / | 26.7 | 9.1 | 8.5 | 3.9
CC(C)n1c(=O)nc(-c2ccccc2)c2cc3c(cc21)OCO3 | 3.9 | / | -6.5 | 5.0 | 20.4 | 16.1
COc1cc(NC(=O)c2ccco2)c(C(=O)OCC(=O)c2c[nH]c3ccccc23)cc1OC | -10.8 | 21.5 | 23.3 | -0.2 | 75.0* | 5.3
